Autofluor counter – counter-screen for toxin protease inhibitors: compound fluorescence. fluorescence intensity (concentration not given with the values). 3.1% of 360,000 active. compound autofluorescence counterscreen, microsphere flow cytometry; active compounds read high; in the data active means fluorescence intensity above about 16000; inconclusive means no clear call, values can overlap the other calls
BoNT F protease – BoNT F light chain protease inhibition. Multiplex microsphere protease cleavage assay, flow cytometry. inhibition, % at 10 µM. 0.22% of 360,000 active. AID 588497; in the data active means inhibition above about 35%, passing the limit was not always enough; inconclusive means no clear call, values can overlap the other calls; further: plate controls were buffer without enzyme for full effect and enzyme alone for no effect
BoNT-A LC inh2 – blocks Botulinum neurotoxin A light chain protease; inhibition, % at 10 µM; 0.17% of 360,000 active; multiplex microsphere protease substrate cleavage, flow cytometry; AID 588499; further: plate controls were buffer without enzyme for full effect and enzyme alone for no effect
Anthrax LF inh2 – inhibitors of Bacillus anthracis lethal factor protease; multiplex microsphere protease cleavage assay, LF; inhibition, % at 10 µM; 0.12% of 360,000 active; further: plate controls were buffer without enzyme for full effect and enzyme alone for no effect
TcdB GH inh – TcdB glycohydrolase inhibition | 0.24% of 350,000 active | TcdB glycohydrolase enzymatic assay, plate reader | inhibition, % at 9.99 µM | AID 652162 | P18177; in the data active means inhibition above about 10%
Target sequence (P18177 whole entry, looked up): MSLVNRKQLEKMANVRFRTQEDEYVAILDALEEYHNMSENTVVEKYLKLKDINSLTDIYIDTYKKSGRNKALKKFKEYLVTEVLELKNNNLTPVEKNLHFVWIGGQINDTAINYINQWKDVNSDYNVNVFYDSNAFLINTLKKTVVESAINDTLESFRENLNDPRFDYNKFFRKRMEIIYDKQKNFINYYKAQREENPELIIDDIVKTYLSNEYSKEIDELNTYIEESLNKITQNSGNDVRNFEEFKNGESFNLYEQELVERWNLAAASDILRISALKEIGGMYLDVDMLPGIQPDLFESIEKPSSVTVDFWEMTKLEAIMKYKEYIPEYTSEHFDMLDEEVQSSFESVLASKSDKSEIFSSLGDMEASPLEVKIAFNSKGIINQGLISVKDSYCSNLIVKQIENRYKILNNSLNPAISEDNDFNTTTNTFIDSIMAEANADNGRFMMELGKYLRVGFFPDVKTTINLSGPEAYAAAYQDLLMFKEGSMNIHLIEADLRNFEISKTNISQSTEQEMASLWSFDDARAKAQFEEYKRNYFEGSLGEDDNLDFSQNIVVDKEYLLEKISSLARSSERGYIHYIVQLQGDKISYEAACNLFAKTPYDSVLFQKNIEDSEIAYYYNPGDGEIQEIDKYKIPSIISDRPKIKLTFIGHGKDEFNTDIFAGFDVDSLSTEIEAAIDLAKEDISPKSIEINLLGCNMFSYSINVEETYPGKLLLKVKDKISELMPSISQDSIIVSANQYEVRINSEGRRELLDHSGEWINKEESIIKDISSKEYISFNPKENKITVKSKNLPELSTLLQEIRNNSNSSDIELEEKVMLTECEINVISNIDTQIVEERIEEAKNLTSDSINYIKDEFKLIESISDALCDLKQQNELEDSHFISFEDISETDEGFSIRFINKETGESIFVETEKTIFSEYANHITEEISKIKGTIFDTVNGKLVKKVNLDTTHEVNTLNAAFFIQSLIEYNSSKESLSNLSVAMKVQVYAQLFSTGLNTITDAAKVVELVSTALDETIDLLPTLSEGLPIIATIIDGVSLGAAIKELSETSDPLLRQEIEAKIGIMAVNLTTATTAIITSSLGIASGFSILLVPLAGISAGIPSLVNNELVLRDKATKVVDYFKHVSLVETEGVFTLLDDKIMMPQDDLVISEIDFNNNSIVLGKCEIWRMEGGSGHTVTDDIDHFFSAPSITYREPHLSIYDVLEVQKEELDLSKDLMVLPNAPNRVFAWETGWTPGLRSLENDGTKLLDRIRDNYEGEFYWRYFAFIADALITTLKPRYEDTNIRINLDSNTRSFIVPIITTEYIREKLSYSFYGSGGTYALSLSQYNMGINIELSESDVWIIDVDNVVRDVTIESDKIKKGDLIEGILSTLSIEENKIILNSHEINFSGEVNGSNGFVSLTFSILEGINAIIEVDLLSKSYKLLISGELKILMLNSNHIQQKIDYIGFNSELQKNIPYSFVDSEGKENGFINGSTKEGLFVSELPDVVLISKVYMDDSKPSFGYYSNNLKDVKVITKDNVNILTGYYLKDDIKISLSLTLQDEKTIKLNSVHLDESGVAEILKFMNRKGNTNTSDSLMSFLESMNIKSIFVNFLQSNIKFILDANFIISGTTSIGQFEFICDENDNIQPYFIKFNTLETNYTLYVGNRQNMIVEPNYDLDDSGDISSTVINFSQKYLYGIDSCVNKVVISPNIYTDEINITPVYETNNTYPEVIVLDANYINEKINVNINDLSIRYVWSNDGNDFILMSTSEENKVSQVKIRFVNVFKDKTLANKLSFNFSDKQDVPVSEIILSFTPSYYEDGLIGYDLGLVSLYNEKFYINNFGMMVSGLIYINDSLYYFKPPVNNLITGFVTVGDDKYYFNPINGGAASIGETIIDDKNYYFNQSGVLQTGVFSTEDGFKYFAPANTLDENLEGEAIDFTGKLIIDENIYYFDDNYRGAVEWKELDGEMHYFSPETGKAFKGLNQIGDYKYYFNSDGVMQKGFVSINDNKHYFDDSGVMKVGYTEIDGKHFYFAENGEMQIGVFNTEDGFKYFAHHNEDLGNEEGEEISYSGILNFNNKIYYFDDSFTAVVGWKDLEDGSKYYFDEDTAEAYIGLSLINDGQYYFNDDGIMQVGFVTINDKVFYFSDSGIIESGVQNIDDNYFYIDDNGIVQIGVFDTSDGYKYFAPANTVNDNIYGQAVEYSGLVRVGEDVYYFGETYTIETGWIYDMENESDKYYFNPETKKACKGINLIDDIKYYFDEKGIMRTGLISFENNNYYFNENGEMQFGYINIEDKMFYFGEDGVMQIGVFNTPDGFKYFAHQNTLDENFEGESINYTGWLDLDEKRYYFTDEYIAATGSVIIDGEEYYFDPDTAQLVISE
Numbers without * were called inactive; ? = inconclusive; · = no result given; ! = not active in a repeat. Shown is part of a subset that was picked to be rich in hits. Unless noted, no stated cut-off is given here; in the data, active means inhibition above about 30%; inconclusive means no clear call, values can overlap the other calls; inactive means below that.

SMILES	Autofluor counter	BoNT F protease	BoNT-A LC inh2	Anthrax LF inh2	TcdB GH inh
O=C(COC(=O)c1cc([N+](=O)[O-])ccc1N1CCOCC1)Nc1ccc(Cl)cc1	5761	1	0	3	8
COc1ccc(S(=O)(=O)Nc2ccc3c(c2)C(=O)N([C@H](C)CO)C[C@H](C)[C@H](CN(C)C(=O)NC2CCCCC2)OCCCC[C@H](C)O3)cc1	·	·	·	·	0
O=C(/C=N/O)Nc1ccccc1C(=O)O	22836*	4	1	-1	·
C[C@@H]1CN([C@@H](C)CO)C(=O)c2cc(NC(=O)Nc3cccc4ccccc34)ccc2O[C@@H]1CN(C)C(=O)Nc1ccccc1	·	·	·	·	-1
COc1ccc(OC)c(NC(=O)CNC(=O)c2cccs2)c1	21327*	1	?	-5	·
CSc1ccccc1NC(=O)Nc1ccc(F)c(Cl)c1	24571*	-10	-4	-3	·
C[C@@H]1CN([C@@H](C)CO)C(=O)c2cc(NC(=O)Nc3ccc4c(c3)OCO4)ccc2O[C@H]1CN(C)Cc1ccc(Oc2ccccc2)cc1	·	·	·	·	-1
C[C@H]1CN([C@@H](C)CO)C(=O)Cc2cc(NC(=O)CCCCCC(=O)Nc3ccccc3N)ccc2O[C@H]1CN(C)C(=O)Nc1ccccc1	·	·	·	·	-7
NNC(=O)CN1C(=O)C2(OCCO2)c2ccccc21	4029	-7	0	-2	-1
CCCCOC(=O)C(C#N)c1nc2ccccc2nc1N1CCOCC1 (stereo unspecified)	2903	-3	3	2	·
COc1ccc(CCn2c(SCC(=O)Nc3cc(C)on3)nc3ccsc3c2=O)cc1OC	19488*	5	3	-11	·
CCOC(=O)Cn1c(S(=O)(=O)Cc2ccc(F)cc2)nc(-c2ccccc2)c1-c1ccccc1	16161*	0	?	-1	·
COCC(=O)N1[C@H](CO)[C@H](c2ccccc2)C12CN(C(=O)c1cccnc1)C2	·	·	·	·	-2
COc1ccc(CN(Cc2ccccn2)C(=O)CN2C(=O)C(C)Oc3ccccc32)cc1 (stereo unspecified)	22997*	-2	-1	-2	·
O=C(Nc1ccc(S(=O)(=O)N2CCOCC2)cc1)c1ccco1	4574	-5	-1	-2	·
COc1ccccc1N(CC(=O)Nc1ccc(S(=O)(=O)N2CCCCC2)cc1)S(C)(=O)=O	22900*	-4	?	-2	·
O=C(C[C@@H]1CC[C@H]2[C@@H](COC[C@@H](O)CN2Cc2ccccc2F)O1)N[C@@H]1CCN(Cc2ccccc2)C1	·	·	·	·	-2
CCOC(=O)C1=C(C)NC(C)=C(C(=O)OCC)C1	18757*!	?	?	-4	1
COc1ccc(N(CC(O)CN2C(=O)NC(C)(C)C2=O)S(=O)(=O)c2ccccc2)cc1 (stereo unspecified)	23290*	-2	-1	0	·
N#CC1=C(SCC(=O)NC23CC4CC(CC(C4)C2)C3)NC(=O)C(C#N)C12CCCCC2 (stereo unspecified)	9067	0	0	1	0
CC(=O)N(C)C[C@@H]1Oc2ncc(-c3cccc(F)c3)cc2C(=O)N([C@@H](C)CO)C[C@H]1C	·	·	·	·	0
Cc1ccc(-c2nnn(CC(=O)N(CC(=O)NC3CCCC3)c3cnc4ccccc4c3)n2)o1	20315*	0	1	-1	·
Cc1noc(C)c1NC(=O)Nc1ccc2c(c1)C(=O)N(C)[C@H]1CC[C@@H](CC(=O)NCc3ccc(Cl)cc3)O[C@@H]1CO2	·	·	·	·	0
COc1ccccc1NC(=O)c1nnn(Cc2ccccc2)c1NC(C)=O	24511*	-5	-3	-4	·
CCOC(=O)c1sc(=S)n(-c2ccc(OC)cc2)c1C	4085	?	-2	-13	0
SMILES	Autofluor counter	BoNT F protease	BoNT-A LC inh2	Anthrax LF inh2	TcdB GH inh
c1ccc(-c2nnc3sc(CN4CCC5(CC4)OCCO5)cn23)cc1	20544*	-1	-1	0	2
COc1ccc(-c2cnc3c(c2)C(=O)N([C@@H](C)CO)C[C@H](C)[C@H](CN(C)C(=O)Cc2ccccn2)O3)cc1	·	·	·	·	0
COc1ccc(C(=O)CSc2nnc(-c3ccc(S(=O)(=O)N4CCOCC4)cc3)o2)cc1	20449*	-4	-3	-1	·
C[C@@H]1CCCCO[C@H](CN(C)C(=O)Nc2ccccc2)[C@@H](C)CN([C@H](C)CO)C(=O)c2cc(NS(C)(=O)=O)ccc2O1	·	·	·	·	0
O=C(c1ccc(Oc2ccccc2)cc1)c1nc2c(n1O)CCCC2	23776*	-5	?	-1	0
O=C(Nc1nccs1)c1nc(-c2ccccc2)n(-c2ccccc2)n1	9416	13	1	7	·
O=C(CC1CC1)N1CC2(C1)[C@H](c1ccccc1)[C@H](CO)N2C(=O)C1CCOCC1	·	·	·	·	2
O=C(O)c1ccc(-c2ccccc2)[nH]1	22282*	0	2	-4	1
CC1CCCCC1NC(=O)CCn1c(=O)oc2ccccc21 (stereo unspecified)	10700	20	1	4	0
N#CCCCn1c(-c2ccccc2)noc1=O	23665*	-2	?	-4	·

Screening results deposited in PubChem BioAssay by several laboratories.
